# Data: PubChem BioAssay (Tox21)
# “And” between values parts separate entries of the source, which are not always exact repeats. Equal entries are not always repeated. Inconclusive results are not listed. Where a call stands in place of a potency, no number is given. Some structures have more than one record in an assay (separate samples or runs), and their calls can disagree. The source made the active and inactive calls. Unless noted, calls follow the shape of the full dose curve.
# Key:
# [1] = Nuclear factor erythroid 2-related factor 2/antioxidant responsive element (Nrf2/ARE) small molecule agonists: qHTS cell viability counter screen in human keratinocytes (AID 1919968; active = well fitted curve in the direction sought with a large enough effect in the repeat runs; an effect the other way counts as inactive or inconclusive; also: nearly all actives have a fitted effect of over 55% in size)
# In short: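 CellTiter-Fluor fluorescence, read 1 h after reagent, gave viability in the same wells as the ARE-luciferase assay. KeratinoSens cells (1,500/well) had 23 h compound exposure at 37 C/5% CO2 following 5 h plating.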
# [2] = Nuclear factor erythroid 2-related factor 2/antioxidant responsive element (Nrf2/ARE) small molecule agonists: luciferase reporter gene qHTS assay in human keratinocytes (AID 1919969); also: nearly all actives have a fitted effect of over 35% in size; also: potency is read from the fitted curve at half-maximal effect
# [3] = biological target: Gonadotropin-releasing hormone receptor (Homo sapiens) (UniProt P30968); assay: Human gonadotropin-releasing hormone receptor (GnRHR) small molecule agonists, calcium flux assay in GnRHR-HEK293 cells (AID 1920063); also: nearly all actives have a fitted effect of over 35% in size
# Gonadotropin-releasing hormone receptor (Homo sapiens), sequence (P30968 whole entry, looked up): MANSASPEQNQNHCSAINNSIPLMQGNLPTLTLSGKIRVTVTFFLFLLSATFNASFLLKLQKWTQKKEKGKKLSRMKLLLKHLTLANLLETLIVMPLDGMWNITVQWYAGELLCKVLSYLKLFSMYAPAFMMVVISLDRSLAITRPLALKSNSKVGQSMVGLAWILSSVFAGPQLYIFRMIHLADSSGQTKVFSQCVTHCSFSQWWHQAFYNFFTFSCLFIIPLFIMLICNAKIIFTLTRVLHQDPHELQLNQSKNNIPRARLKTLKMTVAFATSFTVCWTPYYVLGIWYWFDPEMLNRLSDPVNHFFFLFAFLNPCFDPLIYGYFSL
# In short: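 Agonist mode: compounds at 15 concentrations, in triplicate, went onto calcium dye-loaded GnRHR-HEK293 cells. Intracellular calcium was then followed as 480/540 nm fluorescence at 1 s intervals over 3 min.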
# [4] = biological target: KiSS-1 receptor (Homo sapiens) (UniProt Q969F8); assay: Human kisspeptin (KISS1R) small molecule agonists, calcium flux assay in KISS1R-HEK293 cells (AID 1920064; active = well fitted curve in the direction sought with a large enough effect in the repeat runs; an effect the other way counts as inactive or inconclusive)
# KiSS-1 receptor (Homo sapiens), sequence (Q969F8 whole entry, looked up): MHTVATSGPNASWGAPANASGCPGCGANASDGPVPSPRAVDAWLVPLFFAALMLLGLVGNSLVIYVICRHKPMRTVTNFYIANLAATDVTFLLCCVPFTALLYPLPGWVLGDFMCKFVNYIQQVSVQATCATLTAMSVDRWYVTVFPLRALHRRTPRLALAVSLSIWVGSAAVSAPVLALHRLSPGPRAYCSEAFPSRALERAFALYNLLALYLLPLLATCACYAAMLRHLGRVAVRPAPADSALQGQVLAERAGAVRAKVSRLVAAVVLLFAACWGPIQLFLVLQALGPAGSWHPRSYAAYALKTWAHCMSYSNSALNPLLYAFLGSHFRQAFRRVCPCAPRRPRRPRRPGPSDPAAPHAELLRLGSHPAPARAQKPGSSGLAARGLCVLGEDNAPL
# In short: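 Agonist mode: intracellular calcium rise tracked at 1 s intervals over 3 min (480/540 nm) immediately after compound addition to dye-loaded KISS1R-HEK293 stable cells. Each compound tested at 15 concentrations in triplicate.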
# [5] = G protein-coupled receptor (GPCR) small molecule agonists, calcium flux assay: HEK293 wild type cell line counter screen (AID 1920065)
# In short: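 Calcium flux counter screen: compound added in agonist mode at 15 concentrations in triplicate to dye-loaded parental HEK293 cells. Fluorescence (480/540) read kinetically for 3 min; ATP served as positive control.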
# [6] = p53 small molecule agonists, cell-based qHTS assay with human liver microsomes (AID 1963577);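 also: p53 response element beta-lactamase reporter cells with liver microsomes plus NADPH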
# In short: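 Steps: plate p53RE-bla cells, incubate 5 h at 37 C; add compound in DMSO; add microsomes (0.5 mg/mL final) and NADPH (0.5 mg/mL final); incubate 16 h at 37 C; add LiveBLAzer, 2 h RT; read fluorescence.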
# [7] = p53 small molecule agonists, cell-based qHTS assay with rat liver microsomes (AID 1963578)
# In short: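 Metabolic activation is supplied by rat liver microsomes with NADPH (each 0.5 mg/mL final). p53RE-bla cells incubate with compound 16 h at 37 C; reporter activity is measured by LiveBLAzer fluorescence.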
# [8] = p53 small molecule agonists, cell-based qHTS assay with human liver microsomes: qHTS cell viability counter screen (AID 1963579); also: nearly all actives have a fitted effect of over 45% in size; also: potency is read from the fitted curve at half-maximal effect
# In short: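 After the 460/530 nm beta-lactamase read, CellTiter-Glo was added to the same wells and luminescence measured after 30 min at room temperature, giving viability of p53RE-bla cells treated 16 h with compounds plus microsomes and NADPH.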
# [9] = p53 small molecule agonists, cell-based qHTS assay: qHTS cell viability counter screen (AID 1963581); also: nearly all actives have a fitted effect of over 45% in size; also: potency is read from the fitted curve at half-maximal effect
# In short: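 Counter screen read by CellTiter-Glo luminescence (ATP content, 30 min at room temperature), run in the same wells as the beta-lactamase reporter read. HCT-116 p53RE-bla cells saw compounds for 16 h at 37 C.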
# [10] = p53 small molecule agonists, cell-based qHTS assay (AID 1963582; active = well fitted activation curve with a large enough effect in the signal ratio in the repeat runs, not every such curve was filed as active; the % refers to the signal ratio)
# In short: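 Read-out is beta-lactamase FRET fluorescence after 2 h at room temperature with LiveBLAzer B/G substrate. p53 response element-bla cells were treated 16 h at 37 C with compounds in DMSO, added 5 h after seeding.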
# [11] = cAMP Responsive Elements (CRE) small molecule agonists, cell-based qHTS assay (AID 1963590)
# In short: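 Agonist mode: compound added to CRE-bla HEK 293T cells (2,000/well, 18 h after plating) for 3 h at 37 C/5% CO2. Reporter activity detected via FRET beta-lactamase substrate, 2 h room-temperature loading.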
# [12] = cAMP Responsive Elements (CRE) small molecule antagonists, cell-based qHTS assay (AID 1963591; active = well fitted inhibition curve with a large enough effect in the signal ratio in the repeat runs, not every such curve was filed as active; the % refers to the signal ratio)
# In short: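 Antagonist mode: compounds are added alongside the adenylyl cyclase activator NKH477 (0.25 uM final) to CRE-bla HEK293T cells for 3 h. LiveBLAzer FRET substrate, 2 h at room temperature, reports bla expression.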
# [13] = biological target: D(2) dopamine receptor (Homo sapiens) (UniProt P14416); assay: Dopamine D2 receptor (DRD2) small molecule agonists, cell-based qHTS assay (AID 1963594); also: nearly all actives have a fitted effect of over 35% in size
# D(2) dopamine receptor (Homo sapiens), sequence (P14416 whole entry, looked up): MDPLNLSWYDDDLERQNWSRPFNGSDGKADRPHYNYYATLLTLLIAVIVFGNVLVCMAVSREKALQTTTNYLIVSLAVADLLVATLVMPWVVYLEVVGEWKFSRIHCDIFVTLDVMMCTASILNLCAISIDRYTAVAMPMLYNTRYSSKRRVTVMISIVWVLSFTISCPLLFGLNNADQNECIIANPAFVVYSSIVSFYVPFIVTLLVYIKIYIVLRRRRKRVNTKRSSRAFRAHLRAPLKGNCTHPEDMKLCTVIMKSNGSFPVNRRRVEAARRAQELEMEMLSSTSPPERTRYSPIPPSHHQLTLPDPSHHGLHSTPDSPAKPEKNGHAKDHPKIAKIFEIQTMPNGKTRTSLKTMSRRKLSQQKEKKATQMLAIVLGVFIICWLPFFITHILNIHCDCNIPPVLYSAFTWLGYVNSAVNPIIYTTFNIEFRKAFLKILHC
# In short: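 HEK293 cells stably expressing human DRD2, pre-treated with PDE inhibitor Ro20-1724 (0.1 mM final) and compound 10 min at room temperature, then stimulated with NKH477 (200nM […]) for 30 min. cAMP read by HTRF (665/620 nm).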
# [14] = biological target: D(2) dopamine receptor (Homo sapiens) (UniProt P14416); assay: Dopamine D2 receptor (DRD2) small molecule antagonists, cell-based qHTS assay (AID 1963595; active = well fitted inhibition curve with a large enough effect in the signal ratio in the repeat runs, with a control signal flat; the % refers to the signal ratio)
# In short: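 HEK293 cells stably expressing DRD2 were preincubated with 0.1 mM Ro20-1724, then with compound for 10 min at room temperature. Cells were stimulated with 200 nM NKH477 plus 12 nM quinpirole for 30 min, and cAMP was read by HTRF.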
# [15] = p53 small molecule agonists, cell-based qHTS assay with rat liver microsomes: qHTS cell viability counter screen (AID 1963580); also: nearly all actives have a fitted effect of over 45% in size
# In short: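 After the beta-lactamase ratio was read, CellTiter-Glo was added to the same wells and luminescence measured at 30 min; cells had been treated 16 h at 37 C with compounds, rat liver microsomes and NADPH (0.5 mg/mL final each).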
# [16] = biological target: Beta-2 adrenergic receptor (Homo sapiens) (UniProt P07550); assay: Adrenergic beta2 receptor (ADRB2) small molecule antagonists, cell-based qHTS assay (AID 1963592); also: series mostly up to about 92 µM; nearly all actives have a fitted effect of over 50% in size
# Beta-2 adrenergic receptor (Homo sapiens), sequence (P07550 whole entry, looked up): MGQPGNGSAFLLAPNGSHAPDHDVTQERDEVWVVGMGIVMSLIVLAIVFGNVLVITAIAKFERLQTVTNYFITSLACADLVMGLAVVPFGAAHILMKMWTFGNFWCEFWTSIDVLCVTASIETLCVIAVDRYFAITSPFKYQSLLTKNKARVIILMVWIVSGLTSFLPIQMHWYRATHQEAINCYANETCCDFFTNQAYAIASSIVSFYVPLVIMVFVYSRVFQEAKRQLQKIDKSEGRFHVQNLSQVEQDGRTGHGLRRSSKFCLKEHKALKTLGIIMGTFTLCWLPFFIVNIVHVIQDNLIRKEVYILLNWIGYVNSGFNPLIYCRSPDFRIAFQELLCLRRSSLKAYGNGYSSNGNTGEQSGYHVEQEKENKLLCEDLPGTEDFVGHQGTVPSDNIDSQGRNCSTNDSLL
# In short: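 Assay format: CHO-ADRB2 cells, 18-20hr seeding at 37C/5% CO2, then compound plus 1nM isoproterenol agonist mix for 0.5hr RT. Homogeneous time-resolved fluorescence cAMP detection after 1hr, expressed as 665/615 nm ratio.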
# [17] = biological target: Beta-2 adrenergic receptor (Homo sapiens) (UniProt P07550); assay: Adrenergic beta2 receptor (ADRB2) small molecule agonists, cell-based qHTS assay (AID 1963593);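 also: CHO cells stably overexpressing human ADRB2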
# In short: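 CHO cells stably over-expressing ADRB2 were plated overnight at 37C, then dosed with compounds plus a stimulation mix containing 100uM IBMX and 25uM Ro-20-1724 for 0.5hr at room temperature. cAMP was measured by HTRF competition, 1hr.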
# [18] = biological target: 5-hydroxytryptamine receptor 2A (Homo sapiens) (UniProt P28223); assay: 5-hydroxytryptamine receptor 2A (HTR2A) small molecule antagonists, cell-based qHTS assay (AID 1963586); also: nearly all actives have a fitted effect of over 45% in size
# 5-hydroxytryptamine receptor 2A (Homo sapiens), sequence (P28223 whole entry, looked up): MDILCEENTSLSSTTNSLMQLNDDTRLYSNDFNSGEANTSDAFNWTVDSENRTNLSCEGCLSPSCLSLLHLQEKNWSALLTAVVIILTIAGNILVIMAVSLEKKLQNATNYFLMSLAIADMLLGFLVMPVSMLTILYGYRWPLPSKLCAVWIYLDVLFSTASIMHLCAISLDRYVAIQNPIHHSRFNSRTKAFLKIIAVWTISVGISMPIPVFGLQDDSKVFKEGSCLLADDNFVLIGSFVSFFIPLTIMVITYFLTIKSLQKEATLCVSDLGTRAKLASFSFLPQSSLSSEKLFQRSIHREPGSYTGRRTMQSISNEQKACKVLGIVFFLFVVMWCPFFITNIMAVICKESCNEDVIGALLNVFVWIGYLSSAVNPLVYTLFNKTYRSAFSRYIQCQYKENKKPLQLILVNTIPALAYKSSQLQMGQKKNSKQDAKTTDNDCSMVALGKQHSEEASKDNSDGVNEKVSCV
# In short: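 CHO cells stably expressing human HTR2A were plated for 18 h at 37 C, then loaded with calcium dye for 1 h. Compounds were preincubated 5 min at room temperature before DOI (4 nM solution) was added. Kinetic fluorescence was read for 3 min.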
# [19] = biological target: 5-hydroxytryptamine receptor 2A (Homo sapiens) (UniProt P28223); assay: 5-hydroxytryptamine receptor 2A (HTR2A) small molecule agonists, cell-based qHTS assay (AID 1963587); also: nearly all actives have a fitted effect of over 30% in size
# In short: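 CHO cells stably expressing human HTR2A, plated 18 h, loaded with calcium dye 1 h at 37 C. Agonist mode: compounds added and intracellular calcium fluorescence recorded kinetically for 2 min at 1 sec intervals.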
# [20] = biological target: Muscarinic acetylcholine receptor M1 (Homo sapiens) (UniProt P11229); assay: Cholinergic receptor muscarinic 1 (CHRM1) small molecule antagonists, cell-based qHTS assay (AID 1963588); also: nearly all actives have a fitted effect of over 40% in size; also: potency is read from the fitted curve at half-maximal effect
# Muscarinic acetylcholine receptor M1 (Homo sapiens), sequence (P11229 whole entry, looked up): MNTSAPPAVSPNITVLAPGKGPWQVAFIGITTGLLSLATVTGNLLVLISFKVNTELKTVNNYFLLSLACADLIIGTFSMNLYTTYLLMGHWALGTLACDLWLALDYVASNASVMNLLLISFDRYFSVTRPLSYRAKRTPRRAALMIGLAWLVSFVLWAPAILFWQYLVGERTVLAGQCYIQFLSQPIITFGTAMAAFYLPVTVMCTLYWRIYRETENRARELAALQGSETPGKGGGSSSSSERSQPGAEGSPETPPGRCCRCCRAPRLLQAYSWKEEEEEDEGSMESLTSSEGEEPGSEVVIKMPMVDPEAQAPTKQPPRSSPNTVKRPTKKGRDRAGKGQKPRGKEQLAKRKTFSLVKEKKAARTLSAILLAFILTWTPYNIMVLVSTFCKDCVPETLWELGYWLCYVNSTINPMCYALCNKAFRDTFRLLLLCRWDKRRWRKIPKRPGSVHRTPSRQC
# In short: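 Compounds were tested at 15 concentrations in three independent runs. Dye-loaded CHRM1-CHO cells were exposed 5 min at room temperature before stimulation by acetylcholine added at 50nM. Intracellular calcium was read kinetically on FDSS for 3 min.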
SMILES,Potency [1],Potency [2],Potency [3],Potency [4],Potency [5],Potency [6],Potency [7],Potency [8],Potency [9],Potency [10],Potency [11],Potency [12],Potency [13],Potency [14],Potency [15],Potency [16],Potency [17],Potency [18],Potency [19],Potency [20]
N[C@@H](Cc1cc(I)c(Oc2ccc(O)c(I)c2)c(I)c1)C(=O)O,inactive,inactive,inactive,inactive,inactive,inactive,inactive,inactive,inactive,inactive,inactive,inactive,inactive,inactive,,,,,,
CN(N=O)C(=O)N[C@@H]1[C@@H](O)[C@H](O)[C@@H](CO)O[C@@H]1O,inactive,inactive,inactive,inactive,inactive,inactive,inactive,inactive,,inactive,inactive,inactive,inactive,inactive,inactive,inactive,inactive,,,
CCCCCCCCCCCCCC(=O)OC(C)C,inactive,inactive,inactive,inactive,inactive,inactive,inactive,inactive,,inactive,inactive,inactive,,inactive,inactive,inactive,inactive,inactive,inactive,
CCCOC(=O)NCCCN(C)C,inactive,inactive,inactive,inactive,inactive,inactive,inactive,inactive,inactive,inactive,inactive,inactive,,inactive,,inactive,inactive,inactive,inactive,inactive
O=c1[nH]c(=O)n([C@H]2C[C@H](O)[C@@H](CO)O2)cc1Br,inactive,inactive,inactive,inactive,inactive,inactive,inactive,inactive,,inactive,,inactive,inactive,inactive,inactive,inactive,inactive,inactive,inactive,inactive
Cc1ccc2c(n1)Oc1ccc(C(C)C(=O)OCC(=O)N(C)C)cc1C2 (centres undefined),inactive,inactive,inactive,inactive,inactive,inactive,inactive,inactive,inactive,inactive,inactive,inactive,inactive,inactive,,inactive,inactive,inactive,inactive,inactive
CCCCCCOC(C)=O,inactive,inactive,inactive,inactive,inactive,inactive,inactive,inactive,,inactive,inactive,inactive,inactive,,inactive,,,inactive,inactive,
Nc1ccc(S(=O)(=O)Nc2nccs2)cc1,inactive,inactive,inactive,inactive,inactive,inactive,inactive,inactive,inactive,inactive,inactive,inactive,inactive,inactive,,inactive,inactive,,,
CN(C)CCOC(C)(c1ccccc1)c1ccccn1 (centres undefined),inactive,inactive,inactive,inactive,inactive,inactive,inactive,inactive,inactive,inactive,inactive,inactive,inactive,inactive,,inactive,inactive,inactive,inactive,18.8 µM (active) and 4.1 µM (active)
CC(CCO)CC(C)(C)C (centres undefined),inactive,inactive,inactive,inactive,inactive,inactive,inactive,inactive,,inactive,inactive,inactive,inactive,inactive,inactive,inactive,,inactive,inactive,inactive
CC1(C)CC(N=C=O)CC(C)(CN=C=O)C1 (centres undefined),inactive,inactive,inactive,inactive,inactive,inactive,inactive,inactive,inactive,inactive,inactive,inactive,inactive,inactive,,inactive,inactive,,inactive,17 µM (active)
CCOC(=O)C1OC1c1ccccc1 (centres undefined),inactive,inactive,inactive,inactive,inactive,inactive,inactive,inactive,inactive,inactive,inactive,,inactive,inactive,,inactive,inactive,inactive,inactive,inactive
COCCOCCOC,inactive,inactive,inactive,inactive,inactive,inactive,inactive,inactive,145 nM (active) and inactive,,inactive,inactive,inactive,,,inactive,inactive,inactive,inactive,inactive
C=C(C)C1CC=C(C)CC1 (centres undefined),inactive,inactive,inactive,inactive,inactive,inactive,inactive,inactive,inactive,,inactive,inactive,inactive,inactive,,inactive,inactive,inactive,inactive,inactive
O=C(O)c1ccccc1Nc1cccc(C(F)(F)F)c1,inactive,13.7 µM (active) and inactive,inactive,inactive,inactive,inactive,inactive,40.8 µM (active) and inactive,inactive,,,,inactive,inactive,,inactive,inactive,inactive,inactive,inactive
CCC(=O)/C=C/C1C(C)=CCCC1(C)C (centres undefined),inactive,inactive,inactive,inactive,inactive,inactive,inactive,inactive,inactive,inactive,,inactive,inactive,inactive,,inactive,inactive,inactive,,inactive
